In PubChem BioAssay (NCATS) one finds outcome, Potency and activity, negative = inhibition data, which are given here for 26 molecules.

SMILES strings stand for the structures. Unmarked numbers belong to inactive results. Results filed as inconclusive are left out. Activity calls are given as the source filed them. Unless noted, calls come from the whole dose curve; as a rule, active = well fitted curve in the direction sought with a large enough effect; inconclusive = small, poorly fitted or top-dose-only effect, or another doubt; inactive = no such curve, though single readings can be large; an effect the other way counts as inactive or inconclusive.

Assay [1] in a line: qHTS assay to identify small molecule inhibitors of chordoma cells - UCH-1 (AID 1259355). Note: % is set by controls: 0 for no effect and ±100 for the full control effect; nearly all actives have a fitted effect of over 55% in size. Put shortly: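 800 cells/well, overnight attach; compounds pinned at 15 concs, then auranofin/camptothecin/doxorubicin/rubitecan/topotecan combo added; 48hr 37 C, 5% CO2; CellTiter-Glo, 30min RT, luminescence.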
Background: qHTS replaces the single test concentration by a dilution series.

Assay [2] can be described thus: qHTS assay to identify small molecule inhibitors of chordoma cells - UCH-2 (AID 1259356). Note: % is set by controls: 0 for no effect and ±100 for the full control effect.
Assay [3] can be described thus: P-glycoprotein substrates identified in KB-8-5-11 adenocarcinoma cell line, qHTS therapeutic library screen (AID 1346987). Note: nearly all actives have a fitted effect of over 65% in size. Note: potency is the fitted concentration of half-maximal effect. An outline of the steps:
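Human cervical adenocarcinoma KB-8-5-11 cells, selected in colchicine to over-express P-gp and assayed without it, were exposed for 72 h to titrated compounds. An ATP-based luminescent viability signal gave AC50.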

Assay [4] can be described thus: qHTS Screen of the MIPE 4.0 Collection Against Ewings Sarcoma (EW8) (AID 1259255).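 Note: 100% = DMSO-treated cells and 0% = medium-only wells without cells; nearly all actives have a fitted effect of over 35% in size.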 Put shortly: (§1)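 Cells plated in serum-containing RPMI (5% FBS) and treated with compound dilutions for 48 h. Readout luminescent viability; normalization relied on vehicle (no inhibition) and media-only columns (full inhibition).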
Assay [5] has as its target Atrial natriuretic peptide receptor 1 (Homo sapiens) (UniProt P16066). Description: Natriuretic polypeptide receptor (hNpr1) antagonism - Pilot screen (AID 1347049; calls by dose curve;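 note: HEK293 cells with hNpr1 and GloSensor cGMP luciferase stimulated by 0.1 nM hNppA; agonist-evoked cGMP luminescence read 20 min after hNppA addition; % is set by controls: 0 for no effect and ±100 for the full control effect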). Put shortly: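 Receptor antagonism read as cGMP-dependent luminescence in hNpr1/pGS-40F HEK293 cells: pre-read after 30 min compound exposure, post-read 20 min after hNppA agonist at 0.1 nM final, all at room temperature, protected from light; A-71915 titration as control.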

Assay [6] has as its target Atrial natriuretic peptide receptor 2 (Homo sapiens) (UniProt P20594). Description: Natriuretic polypeptide receptor (hNpr2) antagonism - Pilot subtype selectivity assay (AID 1347050; calls by dose curve; note: % is set by controls: 0 for no effect and ±100 for the full control effect). Put shortly:
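Antagonist mode: compounds (LOPAC1280, seven 1:5 dilutions) added 30 min before 1 nM hNppC stimulation of hNpr2-HEK293 cGMP-sensor cells; luminescence read before and 20 min after agonist at ambient temperature.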

Assay [7] can be described thus: NS1 protein of Zika virus - qHTS assay to identify small molecule inhibitors in human HEK 293 cells (AID 1347053).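 Note: plate controls were infected untreated cells for no effect and uninfected cells for full effect; nearly all actives have a fitted effect of over 55% in size.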 Put shortly: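 Read-out is a two-antibody TR-FRET for ZIKV NS1, normalized between uninfected cells and infected cells. Compound added 1 h before MR766 infection at MOI 0.5; human HEK 293 cells incubated 24 h, 37 C.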
Assay [8] deals with T1, Tyrosine-protein phosphatase non-receptor type substrate 1 (Homo sapiens) + Leukocyte surface antigen CD47 (Homo sapiens) (UniProt P78324+Q08722). The assay can be described thus: CD47-SIRPalpha protein protein interaction - LANCE assay qHTS validation (AID 1347057; active = well fitted curve in the direction sought with a large enough effect in the signal ratio, with a control signal flat, not every such curve was filed as active; the % refers to the signal ratio; note: 0% is about no effect). Put shortly:
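Inhibition of soluble CD47/SIRPalpha ectodomain association by titrated compounds, measured as 665/615 nm time-resolved FRET ratio after sequential 30 min room-temperature incubations.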

Assay [9] concerns the target T1, Tyrosine-protein phosphatase non-receptor type substrate 1 (Homo sapiens) + Leukocyte surface antigen CD47 (Homo sapiens). Description: CD47-SIRPalpha protein protein interaction - HTRF assay qHTS validation (AID 1347058; active = well fitted curve in the direction sought with a large enough effect in the signal ratio, not every such curve was filed as active; the % refers to the signal ratio; note: 0% is about no effect). An outline of the steps: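 Soluble extracellular domains (6His-CD47, Avi-tag-biotinylated SIRPalpha) in PBS pH 7.4 with 0.05% IGEPAL CA-630. Compounds were preincubated 30 min at RT with CD47 and anti-His-Eu, then SIRPalpha and SAV-XL665 were added. TR-FRET 665/615 ratio.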
In general terms: Time-resolved FRET reads energy transfer from a long-lived donor to a nearby acceptor.

Assay [10] shares this target. Description: CD47-SIRPalpha protein protein interaction - Alpha assay qHTS validation (AID 1347059).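 Note: bead proximity luminescence from CD47 binding SIRPalpha after compound preincubation with SIRPalpha; % is set by controls: 0 for no effect and ±100 for the full control effect.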 Put shortly:
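AlphaScreen signal between CD47-His (12.5 nM) and biotin-SIRPalpha (25 nM) soluble extracellular domains, bead-captured via Ni-NTA and streptavidin. Compounds, in 7-point titrations, met SIRPalpha 30 min before CD47; PBS pH 7.4 with 0.05% IGEPAL.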

In assay [11] the target is Parathyroid hormone/parathyroid hormone-related peptide receptor (Homo sapiens) (UniProt Q03431). Description: qHTS for PTHR1 Agonists: Optimization Screen against the NCGC LOPAC library (AID 1347079).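 Note: GloSensor cAMP luminescence in HEK-293 GP2 cells expressing human PTHR1 with IBMX; 0% is about no effect.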 Put shortly: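 Signal increase flags agonism. GP2 cells, derived from HEK-293, express human PTHR1 and a GloSensor cAMP construct.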
Assay [12] is described as follows: qHTS for Inhibitors of the Functional Ribonucleoprotein Complex (vRNP) of Lassa (LASV) Arenavirus: LASV Primary Screen - GLuc reporter signal (AID 1347082; calls by dose curve; tested in HEK293 reporter line; note: % is set by controls: 0 for no effect and ±100 for the full control effect; nearly all actives have a fitted effect of over 60% in size).
Assay [13] is described as follows: qHTS for Inhibitors of the Functional Ribonucleoprotein Complex (vRNP) of Lassa (LASV) Arenavirus: Viability assay - alamar blue signal for LASV Primary Screen (AID 1347083; calls by dose curve; tested in HEK293 reporter line; note: % is set by controls: 0 for no effect and ±100 for the full control effect; nearly all actives have a fitted effect of over 80% in size).
The nature of assay [14]: qHTS for Inhibitors of the Functional Ribonucleoprotein Complex (vRNP) of Lymphocytic Choriomeningitis Arenaviruses (LCMV): Viability assay - alamar blue signal for LCMV Primary Screen (AID 1347085; calls by dose curve; tested in HEK293 reporter line; note: % is set by controls: 0 for no effect and ±100 for the full control effect; nearly all actives have a fitted effect of over 80% in size).
Assay [15] can be described thus: qHTS Screen of the MIPE 4.0 Collection Against Ewings Sarcoma (TC71) (AID 1259253). Note: nearly all actives have a fitted effect of over 40% in size. Note: potency is the fitted concentration of half-maximal effect. Put shortly:
as §1

Assay [16] in a line: qHTS Screen of the MIPE 4.0 Collection Against Ewings Sarcoma (TC32) (AID 1259256). Note: nearly all actives have a fitted effect of over 45% in size. Note: potency is the fitted concentration of half-maximal effect. An outline of the steps: as §1
Assay [17] in a line: P-glycoprotein substrates identified in KB-3-1 adenocarcinoma cell line, qHTS therapeutic library screen (AID 1346986). Note: nearly all actives have a fitted effect of over 60% in size. Particulars: KB-3-1 parental cells viability, CellTiter-Glo, 72 h; at 44.5 µM (top of the series) unless noted. Put shortly:
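Dose-response cytotoxicity, KB-3-1 vs P-gp-high KB-8-5-11, no colchicine in assay medium. Read: CellTiter-Glo at 72 h.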

Chain of Atrial natriuretic peptide receptor 2 (Homo sapiens) (P20594 whole entry, looked up): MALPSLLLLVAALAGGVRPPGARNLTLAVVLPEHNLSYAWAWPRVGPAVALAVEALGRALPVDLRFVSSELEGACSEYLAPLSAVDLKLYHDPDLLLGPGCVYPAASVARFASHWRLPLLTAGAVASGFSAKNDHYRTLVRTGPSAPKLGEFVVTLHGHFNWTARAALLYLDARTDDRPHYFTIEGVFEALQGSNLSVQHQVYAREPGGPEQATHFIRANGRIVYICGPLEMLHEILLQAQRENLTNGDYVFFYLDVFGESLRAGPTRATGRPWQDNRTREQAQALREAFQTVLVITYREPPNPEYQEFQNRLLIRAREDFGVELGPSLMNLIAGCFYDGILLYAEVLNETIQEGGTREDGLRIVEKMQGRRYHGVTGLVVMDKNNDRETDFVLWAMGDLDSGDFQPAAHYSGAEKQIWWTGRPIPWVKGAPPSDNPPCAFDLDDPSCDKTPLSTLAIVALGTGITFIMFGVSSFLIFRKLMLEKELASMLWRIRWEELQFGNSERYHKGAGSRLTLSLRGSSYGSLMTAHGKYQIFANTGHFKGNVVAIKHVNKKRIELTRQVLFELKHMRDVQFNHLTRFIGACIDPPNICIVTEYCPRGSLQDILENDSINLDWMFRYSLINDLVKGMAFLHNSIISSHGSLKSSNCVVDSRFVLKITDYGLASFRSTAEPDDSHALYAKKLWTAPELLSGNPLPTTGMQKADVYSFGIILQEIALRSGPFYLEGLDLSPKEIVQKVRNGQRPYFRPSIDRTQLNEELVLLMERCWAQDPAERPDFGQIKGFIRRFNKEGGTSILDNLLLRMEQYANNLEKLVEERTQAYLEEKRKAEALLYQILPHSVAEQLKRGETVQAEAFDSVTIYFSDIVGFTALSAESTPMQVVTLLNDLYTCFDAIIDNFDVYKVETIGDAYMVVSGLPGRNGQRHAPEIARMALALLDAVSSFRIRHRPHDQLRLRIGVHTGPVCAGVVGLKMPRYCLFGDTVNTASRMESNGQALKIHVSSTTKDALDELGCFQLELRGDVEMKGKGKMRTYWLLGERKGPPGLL
Chain of Parathyroid hormone/parathyroid hormone-related peptide receptor (Homo sapiens) (Q03431 whole entry, looked up): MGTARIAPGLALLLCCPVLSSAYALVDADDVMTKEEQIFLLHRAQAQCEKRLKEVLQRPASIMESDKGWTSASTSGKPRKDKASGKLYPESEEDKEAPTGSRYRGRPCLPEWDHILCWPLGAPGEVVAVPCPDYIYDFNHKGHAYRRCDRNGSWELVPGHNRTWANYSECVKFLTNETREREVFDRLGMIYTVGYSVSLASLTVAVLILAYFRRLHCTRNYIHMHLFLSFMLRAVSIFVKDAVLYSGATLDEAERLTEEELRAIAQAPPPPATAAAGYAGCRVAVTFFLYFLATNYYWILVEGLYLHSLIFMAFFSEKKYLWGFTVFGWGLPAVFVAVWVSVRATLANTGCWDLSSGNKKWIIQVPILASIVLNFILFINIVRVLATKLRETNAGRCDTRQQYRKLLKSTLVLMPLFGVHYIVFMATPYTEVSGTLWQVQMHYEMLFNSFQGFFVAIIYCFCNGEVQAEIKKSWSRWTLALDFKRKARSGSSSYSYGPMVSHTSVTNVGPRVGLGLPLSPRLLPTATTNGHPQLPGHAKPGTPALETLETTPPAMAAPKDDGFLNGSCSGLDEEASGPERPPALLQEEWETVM
Chain of Atrial natriuretic peptide receptor 1 (Homo sapiens) (P16066 whole entry, looked up): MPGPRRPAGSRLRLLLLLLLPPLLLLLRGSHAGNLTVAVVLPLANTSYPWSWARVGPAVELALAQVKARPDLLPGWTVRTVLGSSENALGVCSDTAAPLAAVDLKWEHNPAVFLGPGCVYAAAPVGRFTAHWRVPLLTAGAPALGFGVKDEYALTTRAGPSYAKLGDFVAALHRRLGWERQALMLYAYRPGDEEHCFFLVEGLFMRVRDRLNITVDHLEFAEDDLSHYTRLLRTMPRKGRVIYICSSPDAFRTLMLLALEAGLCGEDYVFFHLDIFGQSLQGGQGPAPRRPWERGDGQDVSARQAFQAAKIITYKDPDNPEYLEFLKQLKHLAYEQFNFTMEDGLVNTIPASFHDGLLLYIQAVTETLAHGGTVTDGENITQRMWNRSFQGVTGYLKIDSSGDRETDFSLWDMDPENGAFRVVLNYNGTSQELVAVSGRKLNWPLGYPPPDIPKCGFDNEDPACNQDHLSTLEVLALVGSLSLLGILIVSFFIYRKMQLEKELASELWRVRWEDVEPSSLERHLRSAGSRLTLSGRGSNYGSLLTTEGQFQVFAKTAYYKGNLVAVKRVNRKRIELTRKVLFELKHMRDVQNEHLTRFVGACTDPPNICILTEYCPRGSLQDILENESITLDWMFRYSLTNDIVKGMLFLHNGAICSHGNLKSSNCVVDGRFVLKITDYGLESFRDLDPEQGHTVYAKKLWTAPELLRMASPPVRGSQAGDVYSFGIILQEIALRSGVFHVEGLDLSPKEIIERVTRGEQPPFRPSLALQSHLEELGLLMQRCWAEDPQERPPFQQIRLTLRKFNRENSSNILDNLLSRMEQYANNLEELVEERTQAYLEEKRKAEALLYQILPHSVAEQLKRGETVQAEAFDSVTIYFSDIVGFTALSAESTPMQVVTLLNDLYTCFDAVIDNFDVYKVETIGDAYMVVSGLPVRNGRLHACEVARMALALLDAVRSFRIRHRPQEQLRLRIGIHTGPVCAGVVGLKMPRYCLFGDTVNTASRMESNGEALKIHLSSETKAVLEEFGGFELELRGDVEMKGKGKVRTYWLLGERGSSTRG
T1 sequence (P78324 whole entry, looked up, the tested form may be a part): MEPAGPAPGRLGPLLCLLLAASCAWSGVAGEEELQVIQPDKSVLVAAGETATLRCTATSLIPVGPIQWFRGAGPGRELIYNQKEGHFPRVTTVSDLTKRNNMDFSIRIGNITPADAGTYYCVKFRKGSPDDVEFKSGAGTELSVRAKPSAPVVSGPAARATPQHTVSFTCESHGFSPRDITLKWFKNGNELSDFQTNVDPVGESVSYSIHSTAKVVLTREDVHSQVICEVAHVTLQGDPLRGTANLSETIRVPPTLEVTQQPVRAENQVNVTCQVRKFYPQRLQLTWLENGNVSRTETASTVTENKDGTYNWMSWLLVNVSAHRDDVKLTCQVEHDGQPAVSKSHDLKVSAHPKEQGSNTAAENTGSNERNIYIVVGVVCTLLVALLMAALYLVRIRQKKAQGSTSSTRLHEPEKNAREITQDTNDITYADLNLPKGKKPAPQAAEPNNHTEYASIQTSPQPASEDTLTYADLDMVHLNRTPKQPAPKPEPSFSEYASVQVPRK
T1 sequence (Q08722 whole entry, looked up, the tested form may be a part): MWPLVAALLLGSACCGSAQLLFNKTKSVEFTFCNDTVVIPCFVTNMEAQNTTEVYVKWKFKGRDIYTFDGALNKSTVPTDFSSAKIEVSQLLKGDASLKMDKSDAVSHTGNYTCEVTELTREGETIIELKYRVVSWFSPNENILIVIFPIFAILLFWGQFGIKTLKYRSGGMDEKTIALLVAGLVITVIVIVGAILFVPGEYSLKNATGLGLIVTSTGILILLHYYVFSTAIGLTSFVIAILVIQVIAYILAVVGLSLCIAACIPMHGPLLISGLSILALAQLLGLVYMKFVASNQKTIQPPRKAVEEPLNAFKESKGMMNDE

Turning to `CN=C1CN(O)C(c2ccccc2)=c2cc(Cl)ccc2=N1`, the result in assay [1] and in assay [2] was inactive. Besides, the Potency entry in assay [3] is “inactive”.

For `CN1C(=O)CCS(=O)(=O)C1c1ccc(Cl)cc1` (configuration not stated), the call in assay [4], in assay [1], in assay [2], in assay [5], in assay [6] and in assay [7] was inactive. Further, the outcome in [8], in assay [9], in assay [10] and in assay [11] was inactive. Besides, the Potency entry in assay [3], in [12], in assay [13] and in assay [14] was “inactive” each time.

For `CCCCCCC(=O)CCCCCC/C=C/C[C@@H](O)[C@H](O)[C@@](N)(CO)C(=O)O`, the molecule was classed as inactive in [1], in assay [2] and in assay [7]. For the same molecule, the Potency entry in assay [3], in assay [12], in [13] and in [14] was “inactive” throughout.

Turning to `C[C@](O)(CS(=O)(=O)c1ccc(F)cc1)C(=O)Nc1ccc(C#N)c(C(F)(F)F)c1`, the Potency was 3.72 µM (active) in assay [15], 4.69 µM (active) in assay [16] and 14.6 µM (active) in assay [3]. The molecule was classed as inactive in assay [1] and in assay [2]. Moreover, the Potency result in assay [14] is “inactive”.

`COc1ccc2c(c1)C13CCCC[C@@H]1C(C2)N(C)CC3` (some centres not stated): the result in [1] and in [2] was inactive. For the same molecule, the Potency entry in assay [3] is “inactive”.

On to `CC(NC(C)(C)C)C(=O)c1cccc(Cl)c1` (configuration not stated), for which the Potency result in assay [15], in [16], in assay [3], in [12], in assay [13] and in assay [14] was “inactive” each time. Besides, the result in assay [4], in [1], in assay [2], in assay [5], in assay [6] and in [8] was inactive. The result in [9], in [10] and in assay [11] was inactive.

Turning to `COP(=S)(OC)Oc1ccc(SC)c(C)c1`, the outcome in assay [1], in [2] and in assay [7] was inactive. The Potency entry in [3], in assay [12], in assay [13] and in assay [14] was “inactive” each time.

`O=C1Nc2ccc(Cl)cc2C(c2ccccc2Cl)=NC1O` (configuration not stated): the molecule was classed as inactive in assay [1] and in [2]. The Potency result in [3] was “inactive”.

With `O=C(O)CCCc1ccc(N(CCCl)CCCl)cc1`, the Potency result in assay [16], in assay [3], in assay [12], in assay [13] and in [14] was “inactive” each time. Further, the result in assay [1], in assay [2], in [17], in assay [5], in [6] and in assay [7] was inactive. Moreover, the molecule was called inactive in assay [11].

With `Clc1ccc(C(c2ccc(Cl)cc2)C(Cl)(Cl)Cl)cc1`, the molecule was classed as inactive in [1], in assay [2] and in assay [7]. In addition, the Potency result in assay [3], in assay [12], in assay [13] and in assay [14] was “inactive” in each case.

As to `CC(C)c1cccc(C(C)C)c1O`, the Potency entry in [15], in assay [16], in assay [3], in assay [12], in [13] and in assay [14] was “inactive” throughout. The result in assay [4], in [1], in assay [2], in [5], in assay [6] and in [7] was inactive. Also, the outcome in assay [8], in assay [9], in [10] and in assay [11] was inactive.

As for `CCC1(c2ccc(N)cc2)CCC(=O)NC1=O` (configuration not stated), the Potency entry in [15], in [16], in [3], in assay [12], in [13] and in assay [14] was “inactive” in each case. The call in assay [4], in assay [1], in assay [2], in [5], in assay [6] and in assay [7] was inactive. Moreover, the result in assay [8], in assay [9], in [10] and in [11] was inactive.

On to `Cc1nnc2n1-c1ccc(Cl)cc1C(c1ccccc1Cl)=NC2`, for which the call in assay [1] and in assay [2] was inactive.

Turning to `CN1C(=O)COc2c(C(=O)NC3CN4CCC3CC4)cc(Cl)cc21` (configuration not stated), the Potency result in assay [15], in assay [16], in assay [3], in [12], in assay [13] and in assay [14] was “inactive” each time. In addition, the outcome in assay [4], in assay [1], in assay [2] and in assay [7] was inactive.

In the case of `CC(C)N(CCC(C(N)=O)(c1ccccc1)c1ccccn1)C(C)C` (configuration not stated), the outcome in assay [1], in [2], in [5], in assay [6], in assay [8] and in assay [9] was inactive. The result in [10] and in [11] was inactive. The Potency entry in assay [3], in [12], in assay [13] and in assay [14] was “inactive” each time.

On to `CN1C(=O)CC(=O)N(c2ccccc2)c2cc(Cl)ccc21`, for which the result in [1] and in assay [2] was inactive. Besides, the Potency result in assay [3] was “inactive”.

In the case of `Clc1ccc2c(c1)C(c1ccccc1)=NCc1nncn1-2`, the result in assay [1] and in [2] was inactive. Besides, the Potency result in assay [3] was “inactive”.

Turning to `Nc1ccc([As](=O)(O)O)cc1`, the molecule was classed as inactive in assay [1], in [2] and in [7]. The Potency entry in assay [3], in assay [12], in [13] and in assay [14] was “inactive” each time.

For the molecule `C[C@]12CC[C@@H]3c4ccc(OC(=O)N(CCCl)CCCl)cc4CC[C@H]3[C@@H]1CC[C@@H]2OP(=O)(O)O`, the Potency result in [15], in assay [16], in [3], in [12], in [13] and in assay [14] was “inactive” each time. For the same molecule, the outcome in [4] and in assay [17] was inactive.

`CCCC(C)(COC(N)=O)COC(N)=O`: the call in assay [1] and in [2] was inactive. Besides, in [3], the Potency result is “inactive”.

`CN1C(=O)C(O)N=C(c2ccccc2)c2cc(Cl)ccc21` (configuration not stated): the call in assay [1] and in assay [2] was inactive.

For the molecule `CC(C)(C)NCC(O)c1ccccc1Cl` (configuration not stated), in assay [1], the activity, negative = inhibition was 11.9% [at 9.21 µM]. In addition, the call in assay [2], in assay [5], in [6], in assay [7], in assay [8] and in assay [9] was inactive. Moreover, the result in assay [10] and in assay [11] was inactive. In addition, the Potency entry in assay [3], in assay [12], in [13] and in [14] was “inactive” each time.

Regarding `Cc1ncsc1CCCl`, the outcome in [1], in [2], in assay [5], in assay [6], in assay [8] and in assay [9] was inactive. Besides, the result in assay [10] and in assay [11] was inactive. Also, the Potency entry in assay [3], in assay [12], in assay [13] and in assay [14] was “inactive” each time.

`O=c1[nH]oc2c1CCNC2`: the result in assay [1], in [2], in assay [5], in [6], in assay [7] and in assay [8] was inactive. The outcome in [9], in assay [10] and in assay [11] was inactive. Besides, the Potency result in assay [3], in assay [12], in assay [13] and in assay [14] was “inactive” each time.

With `CCC1(c2ccccc2)C(=O)N(COC)C(=O)N(COC)C1=O`, the molecule was called inactive in [1], in assay [2] and in assay [7]. The Potency result in assay [3], in [12], in assay [13] and in assay [14] was “inactive” each time.

As to `COC(=O)C(c1ccccc1)C1CCCCN1` (configuration not stated), the result in assay [1] and in assay [2] was inactive. For the same molecule, the Potency entry in [3] was “inactive”.
